Bioassay records as filed in PubChem BioAssay.
HEK293 viab: GF-AFC viability counterscreen for inhibitors of alpha-synuclein gene (SNCA) expression; HEK-293-SNCA-luc viability, GF-AFC fluorescence, 24 h; Potency, µM (highest dose often 57.1 µM), hits mostly cytotoxic; 150,000 tested, 0.12% active; also: nearly all actives have a fitted effect of over 30% in size
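Cytotoxicity counterscreen: after 24 h compound treatment of genome-edited SNCA-luciferase HEK-293 cells, live-cell protease substrate GF-AFC read by fluorescence after 30 min; activity scaled between DMSO (0%) and medium-only (-100%), curves Hill-fitted.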
Luciferase inh: Firefly luciferase inhibition profiling of diverse chemical library using quantitative high-throughput screening; purified P. pyralis luciferase, luminescence, biochemical; Potency, µM (series often up to 115 µM), most hits filed as inhibitors; 76,000 tested, 2.5% active; also: nearly all actives have a fitted effect of over 65% in size
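FLuc 10nM, D-luciferin 10uM, ATP 10uM, Mg acetate 10mM, Tris acetate pH 7.5, Tween/BSA; cpd qHTS; enzyme added last; CCD luminescence.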
NPR1 antag: Natriuretic polypeptide receptor (hNpr1) antagonism - Primary qHTS; Atrial natriuretic peptide receptor 1 (Homo sapiens), P16066; 76,000 tested, 1.6% active; HEK293 hNpr1 GloSensor cGMP, ANP-stimulated luminescence; Potency, µM (doses to about 46.3 µM), usual class: inhibitors; calls by dose curve; also: nearly all actives have a fitted effect of over 60% in size
Target sequence (P16066 whole entry, looked up): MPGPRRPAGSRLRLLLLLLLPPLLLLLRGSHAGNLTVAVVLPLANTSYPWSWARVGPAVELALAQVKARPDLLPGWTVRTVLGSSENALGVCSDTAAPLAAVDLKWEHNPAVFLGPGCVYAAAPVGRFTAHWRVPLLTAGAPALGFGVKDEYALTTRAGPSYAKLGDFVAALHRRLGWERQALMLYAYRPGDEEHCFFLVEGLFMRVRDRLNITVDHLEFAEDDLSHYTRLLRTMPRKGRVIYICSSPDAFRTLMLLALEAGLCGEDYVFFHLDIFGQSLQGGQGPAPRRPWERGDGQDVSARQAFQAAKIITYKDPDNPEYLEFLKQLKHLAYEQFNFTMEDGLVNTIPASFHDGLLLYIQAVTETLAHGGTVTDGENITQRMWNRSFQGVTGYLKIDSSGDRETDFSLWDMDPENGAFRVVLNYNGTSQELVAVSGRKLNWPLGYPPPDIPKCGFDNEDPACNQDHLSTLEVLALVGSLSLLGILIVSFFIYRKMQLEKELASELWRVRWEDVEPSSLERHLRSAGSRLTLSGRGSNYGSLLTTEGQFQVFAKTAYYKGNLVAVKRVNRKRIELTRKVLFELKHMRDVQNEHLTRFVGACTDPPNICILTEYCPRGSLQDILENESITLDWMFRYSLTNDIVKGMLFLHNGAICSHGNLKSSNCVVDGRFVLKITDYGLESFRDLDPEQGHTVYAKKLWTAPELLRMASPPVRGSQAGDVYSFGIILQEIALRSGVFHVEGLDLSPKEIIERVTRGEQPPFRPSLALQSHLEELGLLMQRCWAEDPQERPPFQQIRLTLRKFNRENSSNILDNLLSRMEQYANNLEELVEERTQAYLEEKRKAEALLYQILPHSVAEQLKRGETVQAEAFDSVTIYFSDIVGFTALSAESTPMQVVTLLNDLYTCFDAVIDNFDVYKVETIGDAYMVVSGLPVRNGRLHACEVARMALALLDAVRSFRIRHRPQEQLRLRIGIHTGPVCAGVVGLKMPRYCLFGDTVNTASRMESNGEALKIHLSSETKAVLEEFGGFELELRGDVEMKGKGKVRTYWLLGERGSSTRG
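HEK293 cells stably expressing human Npr1 and cGMP GloSensor pGS-40F, loaded 2 h with 2% GloSensor reagent, given compound 30 min at room temperature. Luminescence read before and 20 min after 0.1 nM hNppA.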
SNCA expr inh: Primary qHTS assay for inhibitors of alpha-synuclein gene (SNCA) expression; HEK-293 SNCA-luciferase knock-in, luminescence, 24 h; Potency, µM (doses to about 57.2 µM), actives largely listed as inhibitors; 140,000 tested, 0.17% active; also: nearly all actives have a fitted effect of over 45% in size
HEK293 tox: Cytotoxic Profiling in HEK 293 Cell Line of Diverse Libraries Using Quantitative High-Throughput Screening | Potency, µM (doses to about 115 µM), usual class: inhibitors | 94,000 tested, 6.6% active | HEK 293 viability, ATP luminescence (CellTiter-Glo), 48-72 h; also: nearly all actives have a fitted effect of over 60% in size
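Viability of HEK 293 cells, plated at 250 cells/well, was judged by cellular ATP after compound treatment for 48 or 72 hr. Luminescence was imaged 10 min after CellTiter-Glo addition at room temperature.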
NIH3T3 tox: Cytotoxic Profiling in NIH 3T3 Cell Line of Diverse Libraries Using Quantitative High-Throughput Screening; NIH 3T3 viability, CellTiter-Glo ATP luminescence, 48-72 h; Potency, µM (series often up to 96.7 µM), hits mostly inhibitors; 94,000 tested, 4.3% active; AID 1345082, 2018; also: nearly all actives have a fitted effect of over 55% in size
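Viability of NIH 3T3 cells after 48 or 72 hr compound treatment at 37 °C was assessed by CellTiter-Glo, with luminescence imaged following a 10 min room-temperature step.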
Of the large screens only hits and unclear results are named; the others gave an inactive call. A selection: hits, their analogues and other compounds. The true share with any hit is near 7.4%. Unless noted, calls follow the shape of the dose curve; as a rule, active = well fitted curve in the direction sought with a large enough effect; inconclusive = small, poorly fitted or top-dose-only effect, or another doubt; inactive = no such curve, though single readings can be large; an effect the other way counts as inactive or inconclusive.

Cc1ccsc1CN1CCCCC12Cc1ccccc1CNC2=O (stereo not given)	HEK293 tox 31.6µM, NIH3T3 tox inconclusive (no result: Luciferase inh, NPR1 antag)
Cn1ccc2c(C(=O)NCC3CCC(=O)N3)nc(-c3ccccc3O)cc21 (stereo not given)	HEK293 tox inconclusive, NIH3T3 tox 40µM
CC(=O)NC[C@H]1CCN(S(=O)(=O)c2cccc(C#N)c2)C[C@H]1N(C)C	SNCA expr inh inconclusive
COC(=O)[C@@H]1Cc2c([nH]c3ccccc23)[C@H]2C[C@@H](NC[C@H]3CCCO3)C[C@@H](c3ccccc3F)N21	HEK293 tox 79µM, NIH3T3 tox 79µM
CCOc1ccc(CN2CCN(C/C=C/c3ccccc3OC)CC2CCO)cc1 (stereo not given)	SNCA expr inh inconclusive, HEK293 tox 20µM, NIH3T3 tox inconclusive
Cc1cccc(C(=O)Nc2c(N3CCCCC3)c(-c3cccc(F)c3)nn2C)c1	HEK293 tox 39.8µM, NIH3T3 tox 44.7µM (no result: Luciferase inh, NPR1 antag)
COc1ccc(-c2cnc3n[nH]c(-c4sccc4C)c3n2)cc1	HEK293 tox inconclusive, NIH3T3 tox inconclusive
COc1cccc(NC(=O)N2CCC(OC3CCN(S(C)(=O)=O)CC3)CC2)c1	none
CC(C)c1ccc(CC(=O)N2CCCc3ncc(C(=O)NCc4ccc(F)cc4)cc32)cc1	HEK293 tox inconclusive, NIH3T3 tox inconclusive
CCc1ccccc1CN1CCC2(Cc3ccccc3CNC2=O)C1 (stereo not given)	HEK293 tox 79.4µM, NIH3T3 tox inconclusive (no result: Luciferase inh, NPR1 antag)
CCCCOc1ccc(-c2nc(C3CC(=O)N(c4ccc(OC)cc4)C3)no2)cc1 (stereo not given)	none
COC1C(=O)N(C2CCN(C(=O)c3cc(C)nn3C)CC2)C12CCOCC2 (stereo not given)	none
c1cncc(Nc2cc3c(cn2)CN(Cc2c[nH]c4ccccc24)CCN3)c1	HEK293 viab inconclusive, Luciferase inh inconclusive, SNCA expr inh inconclusive, HEK293 tox 112µM, NIH3T3 tox inconclusive
COc1ccccc1Nc1ccnc(N2CCCC(C(=O)NCc3ccc(F)cc3)C2)n1 (stereo not given)	SNCA expr inh inconclusive, HEK293 tox 14.1µM, NIH3T3 tox 20µM (no result: Luciferase inh, NPR1 antag)
Cc1ccsc1C(=O)C1CCCN(Cc2cc(F)ccc2-n2cccn2)C1 (stereo not given)	HEK293 tox 40µM, NIH3T3 tox inconclusive
COc1cccc(C(=O)N2CCC(n3cc(-c4nc(-c5ccccc5)no4)nn3)C2)c1 (stereo not given)	HEK293 viab inconclusive, Luciferase inh inconclusive, NPR1 antag 11µM, SNCA expr inh inconclusive, HEK293 tox inconclusive, NIH3T3 tox inconclusive
COCc1ccc2c(c1)c(OC(C)(C)C(=O)NCc1ccncc1)nn2Cc1ccccc1	NIH3T3 tox 28µM
Cc1ccsc1-c1nc(C2CC(=O)N(C3CCCCC3)C2)no1 (stereo not given)	HEK293 tox 79µM
O=C(Nc1cccc(C(F)(F)F)c1)N[C@H]1[C@H](O)[C@@H](N2CCC(Cc3ccccc3)CC2)[C@@H]2OC[C@H]1O2	SNCA expr inh inconclusive, HEK293 tox inconclusive, NIH3T3 tox 35.5µM
CNCc1cn(C[C@H]2O[C@@H](CC(=O)N3CCC[C@@H]3COC)[C@H](O)[C@@H]2O)nn1	none
OCCN1CCN(c2ccc(-c3nc(-c4cccc(C(F)(F)F)c4)no3)cn2)CC1	Luciferase inh 28µM, NPR1 antag inconclusive, HEK293 tox inconclusive, NIH3T3 tox 25µM
